Laboratory results published in PubChem BioAssay AID1159580 (chemical genetic matrix, 2015).
About 2,000 (36%) of roughly 5,500 compounds were called active. Another 18% or so got no clear call; they are omitted. No stated cut-off is given here; in the data, active means normalized growth mostly below about 0.91 (no sharp cut-off); inconclusive means no clear call, values can overlap the other calls; inactive means mostly above about 0.92. This is one part of the list.

Experiment: chemical genetic growth profiling, strain panel (AID 1159580);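 further: tested at 20 µM; growth read once vehicle control cultures reached saturation at 30 °C; 1 = growth at the plate median or of vehicle wells; lower values mean less growth of the strain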
Details: growth OD

Measured: normalized growth

O=C1C=CC(=C(c2ccc(O)cc2)c2ccc(O)cc2)C=C1
inactive: S. cerevisiae deletion strains, locus YJR075W, strain HOC1, active compounds read low 1.02 | S. cerevisiae deletion strains, locus YKL009W, strain mrt4, active compounds read low 0.995 | S. cerevisiae deletion strains, locus YKL068W, active compounds read low 0.997 | S. cerevisiae deletion strains, locus YKL085W, strain MDH1 (second series), active compounds read low 0.994 | S. cerevisiae deletion strains, locus YKL085W, strain MDH1, active compounds read low 0.994 | S. cerevisiae deletion strains, locus YKL160W, strain elf1, active compounds read low 1.01 | S. cerevisiae deletion strains, locus YKL190W, strain CNB1, active compounds read low 0.994 | S. cerevisiae deletion strains, locus YKR001C, strain vps1, active compounds read low 0.986 | S. cerevisiae deletion strains, locus YKR026C, strain gcn3, active compounds read low 0.975 | S. cerevisiae deletion strains, locus YKR091W, strain srl3, active compounds read low 0.989 | S. cerevisiae deletion strains, locus YLL001W, strain dnm1, active compounds read low 0.976 | S. cerevisiae deletion strains, locus YLL026W, active compounds read low 0.996 | S. cerevisiae deletion strains, locus YLL041C, strain sdh2, active compounds read low 0.991 | S. cerevisiae deletion strains, locus YLR027C, strain aat2, active compounds read low 0.998 | S. cerevisiae deletion strains, locus YLR039C, strain RIC1, active compounds read low 1.04 | S. cerevisiae deletion strains, locus YLR058C, strain SHM2, active compounds read low 0.991 | S. cerevisiae deletion strains, locus YLR102C, strain apc9, active compounds read low 0.994 | S. cerevisiae deletion strains, locus YLR113W, strain HOG1, active compounds read low 1.03 | S. cerevisiae deletion strains, locus YLR221C, strain rsa3, active compounds read low 0.983 | S. cerevisiae deletion strains, locus YLR258W, strain gsy2, active compounds read low 1.01 | S. cerevisiae deletion strains, locus YLR262C, strain YPT6 (second series), active compounds read low 0.972 | S. cerevisiae deletion strains, locus YLR262C, strain YPT6, active compounds read low 1.02 | S. cerevisiae deletion strains, locus YLR268W, strain sec22, active compounds read low 1.02 | S. cerevisiae deletion strains, locus YLR320W, strain mms22, active compounds read low 0.972 | S. cerevisiae deletion strains, locus YLR330W, strain CHS5, active compounds read low 0.995 | S. cerevisiae deletion strains, locus YLR342W, strain FKS1 (second series), active compounds read low 0.972 | S. cerevisiae deletion strains, locus YLR342W, strain FKS1, active compounds read low 0.991 | S. cerevisiae deletion strains, locus YLR357W, strain rsc2, active compounds read low 0.999 | S. cerevisiae deletion strains, locus YLR370C, strain arc18, active compounds read low 0.964 | S. cerevisiae deletion strains, locus YLR371W, strain rom2, active compounds read low 0.985 | S. cerevisiae deletion strains, locus YLR384C, strain iki3, active compounds read low 0.986 | S. cerevisiae deletion strains, locus YLR418C, strain cdc73, active compounds read low 0.999 | S. cerevisiae deletion strains, locus YML016C, strain PPZ1, active compounds read low 0.991 | S. cerevisiae deletion strains, locus YML032C, strain rad52, active compounds read low 0.98 | S. cerevisiae deletion strains, locus YML120C, strain ndi1, active compounds read low 1.01 | S. cerevisiae deletion strains, locus YML124C, strain tub3, active compounds read low 0.983 | S. cerevisiae deletion strains, locus YMR058W, strain fet3, active compounds read low 0.982 | S. cerevisiae deletion strains, locus YMR078C, strain ctf18, active compounds read low 0.98 | S. cerevisiae deletion strains, locus YMR125W, strain sto1, active compounds read low 0.974 | S. cerevisiae deletion strains, locus YMR129W, active compounds read low 0.987 | S. cerevisiae deletion strains, locus YMR205C, strain PFK2, active compounds read low 0.995 | S. cerevisiae deletion strains, locus YMR223W, strain ubp8, active compounds read low 0.982 | S. cerevisiae deletion strains, locus YMR231W, strain pep5, active compounds read low 0.98 | S. cerevisiae deletion strains, locus YMR263W, strain SAP30, active compounds read low 1.02 | S. cerevisiae deletion strains, locus YMR307W, strain GAS1, active compounds read low 0.945 | S. cerevisiae deletion strains, locus YNL067W, strain RPL9B, active compounds read low 1.03 | S. cerevisiae deletion strains, locus YNL071W, strain lat1, active compounds read low 0.971 | S. cerevisiae deletion strains, locus YNL128W, strain TEP1, active compounds read low 1.02 | S. cerevisiae deletion strains, locus YNL153C, strain GIM3, active compounds read low 1.01 | S. cerevisiae deletion strains, locus YNL183C, strain NPR1, active compounds read low 0.986 | S. cerevisiae deletion strains, locus YNL209W, strain ssb2, active compounds read low 0.985 | S. cerevisiae deletion strains, locus YNL233W, strain BNI4, active compounds read low 0.999 | S. cerevisiae deletion strains, locus YNL248C, strain rpa49, active compounds read low 0.966 | S. cerevisiae deletion strains, locus YNL250W, strain rad50, active compounds read low 0.984 | S. cerevisiae deletion strains, locus YNL271C, strain bni1, active compounds read low 0.992 | S. cerevisiae deletion strains, locus YNL298W, strain CLA4, active compounds read low 0.981 | S. cerevisiae deletion strains, locus YNL307C, strain MCK1, active compounds read low 0.98 | S. cerevisiae deletion strains, locus YNL322C, strain KRE1 (second series), active compounds read low 0.951 | S. cerevisiae deletion strains, locus YNL322C, strain KRE1, active compounds read low 1.01 | S. cerevisiae deletion strains, locus YNR049C, strain mso1, active compounds read low 0.979 | S. cerevisiae deletion strains, locus YNR052C, strain pop2, active compounds read low 0.966 | S. cerevisiae deletion strains, locus YOL006C, strain TOP1, active compounds read low 1.02 | S. cerevisiae deletion strains, locus YOL012C, strain htz1 1.83 | S. cerevisiae deletion strains, locus YOL147C, strain pex11, active compounds read low 0.985 | S. cerevisiae deletion strains, locus YOR001W, strain rrp6, active compounds read low 0.96 | S. cerevisiae deletion strains, locus YOR061W, strain CKA2, active compounds read low 1 | S. cerevisiae deletion strains, locus YOR069W, strain VPS5, active compounds read low 1.02 | S. cerevisiae deletion strains, locus YOR070C, strain gyp1, active compounds read low 1 | S. cerevisiae deletion strains, locus YOR080W, strain dia2, active compounds read low 0.986 | S. cerevisiae deletion strains, locus YOR083W, strain WHI5, active compounds read low 1.02 | S. cerevisiae deletion strains, locus YOR106W, strain vam3, active compounds read low 0.984 | S. cerevisiae deletion strains, locus YOR136W, strain idh2, active compounds read low 0.982 | S. cerevisiae deletion strains, locus YOR144C, strain elg1, active compounds read low 0.985 | S. cerevisiae deletion strains, locus YOR184W, strain ser1, active compounds read low 0.988 | S. cerevisiae deletion strains, locus YOR231W, strain MKK1, active compounds read low 1.04 | S. cerevisiae deletion strains, locus YOR265W, strain rbl2, active compounds read low 0.978 | S. cerevisiae deletion strains, locus YOR270C, strain vph1, active compounds read low 0.926 | S. cerevisiae deletion strains, locus YOR290C, strain snf2, active compounds read low 1.01 | S. cerevisiae deletion strains, locus YOR316C, strain cot1, active compounds read low 0.984 | S. cerevisiae deletion strains, locus YPL051W, strain arl3, active compounds read low 0.987 | S. cerevisiae deletion strains, locus YPL055C, strain LGE1, active compounds read low 1.06 | S. cerevisiae deletion strains, locus YPL078C, strain atp4, active compounds read low 0.973 | S. cerevisiae deletion strains, locus YPL106C, strain sse1, active compounds read low 0.994 | S. cerevisiae deletion strains, locus YPL240C, strain hsp82, active compounds read low 0.973 | S. cerevisiae deletion strains, locus YPL241C, strain CIN2, active compounds read low 1.02 | S. cerevisiae deletion strains, locus YPL256C, strain CLN2, active compounds read low 1.05 | S. cerevisiae deletion strains, locus YPR119W, strain clb2, active compounds read low 0.979 | S. cerevisiae deletion strains, locus YPR141C, strain kar3, active compounds read low 0.992 | S. cerevisiae deletion strains, locus YPR163C, strain tif3, active compounds read low 0.989 | S. cerevisiae deletion strains, locus YPR167C, strain met16, active compounds read low 0.991 | S. cerevisiae deletion strains, strain wtn01, active compounds read low 0.991 | S. cerevisiae strains, strain wild type, active compounds read low 0.994
